For part of these data: Measured potencies and affinities stand elsewhere.
Tests used:
Set-up in all cases: scale not given: direction of the effect not stated beside the values
[1] = target: Protein translocase subunit SecA (Escherichia coli (strain K12)) (UniProt P10408); test: Assay to Identify E. coli SecA ATPase Inhibitors; format: functional; conditions: 30 µM
[2] = target: T1, Ubiquitin-activating enzyme e1, putative (Leishmania donovani (strain BPK282A1)) (UniProt E9BSI1); test: Leishmania donovani Ubiquitin Activating Enzyme (LdE1); format: functional; conditions: 30 µM
T1 sequence (whole entry): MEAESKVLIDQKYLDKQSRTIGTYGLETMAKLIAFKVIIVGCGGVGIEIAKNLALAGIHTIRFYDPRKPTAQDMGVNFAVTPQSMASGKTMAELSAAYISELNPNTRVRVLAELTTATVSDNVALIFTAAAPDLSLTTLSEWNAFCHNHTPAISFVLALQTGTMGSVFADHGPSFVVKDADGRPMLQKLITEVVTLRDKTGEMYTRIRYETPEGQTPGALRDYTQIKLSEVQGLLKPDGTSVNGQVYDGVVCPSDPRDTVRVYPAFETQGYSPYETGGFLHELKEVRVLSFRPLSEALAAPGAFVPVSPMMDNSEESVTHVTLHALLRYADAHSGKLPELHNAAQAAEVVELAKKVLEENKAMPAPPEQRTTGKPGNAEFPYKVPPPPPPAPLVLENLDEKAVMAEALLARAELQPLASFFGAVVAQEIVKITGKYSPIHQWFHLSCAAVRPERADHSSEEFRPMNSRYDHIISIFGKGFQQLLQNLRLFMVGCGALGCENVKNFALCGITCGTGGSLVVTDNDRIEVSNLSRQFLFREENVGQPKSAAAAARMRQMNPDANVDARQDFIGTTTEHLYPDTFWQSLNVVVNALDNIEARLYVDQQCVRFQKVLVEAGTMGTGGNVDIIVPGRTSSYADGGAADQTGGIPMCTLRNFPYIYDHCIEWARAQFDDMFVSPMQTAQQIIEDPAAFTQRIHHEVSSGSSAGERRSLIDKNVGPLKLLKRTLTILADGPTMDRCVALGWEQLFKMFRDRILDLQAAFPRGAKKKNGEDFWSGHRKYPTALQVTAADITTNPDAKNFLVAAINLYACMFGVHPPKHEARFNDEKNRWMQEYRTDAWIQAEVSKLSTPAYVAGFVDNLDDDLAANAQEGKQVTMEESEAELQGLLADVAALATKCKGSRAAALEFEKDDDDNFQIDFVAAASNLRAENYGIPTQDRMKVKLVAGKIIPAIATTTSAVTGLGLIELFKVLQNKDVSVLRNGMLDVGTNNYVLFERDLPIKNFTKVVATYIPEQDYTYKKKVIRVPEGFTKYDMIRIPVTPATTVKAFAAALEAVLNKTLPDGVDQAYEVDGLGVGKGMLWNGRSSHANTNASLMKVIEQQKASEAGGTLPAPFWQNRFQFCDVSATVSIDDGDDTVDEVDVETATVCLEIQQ

[3] = target: AMP-activated protein kinase, AMPK (Homo sapiens) (UniProt P54646+O43741+P54619+Q9UGJ0+Q9Y478+Q13131+Q9UGI9); test: AMP-dependent Kinase enzyme assay. An in vitro enzyme assay that detects ADP turnover that is directly proportional to AMPK activity. This uses naive AMPK that is activated during the assay with MK-8722; format: functional; conditions: 30 µM
[4] = target: Sialic acid-binding Ig-like lectin 9 (Homo sapiens) (UniProt Q9Y336); test: Hs-Siglec9 ALPHAscreen SOP 20170721; conditions: 10 µM
Sequence of Sialic acid-binding Ig-like lectin 9 (Homo sapiens) (Q9Y336 whole entry): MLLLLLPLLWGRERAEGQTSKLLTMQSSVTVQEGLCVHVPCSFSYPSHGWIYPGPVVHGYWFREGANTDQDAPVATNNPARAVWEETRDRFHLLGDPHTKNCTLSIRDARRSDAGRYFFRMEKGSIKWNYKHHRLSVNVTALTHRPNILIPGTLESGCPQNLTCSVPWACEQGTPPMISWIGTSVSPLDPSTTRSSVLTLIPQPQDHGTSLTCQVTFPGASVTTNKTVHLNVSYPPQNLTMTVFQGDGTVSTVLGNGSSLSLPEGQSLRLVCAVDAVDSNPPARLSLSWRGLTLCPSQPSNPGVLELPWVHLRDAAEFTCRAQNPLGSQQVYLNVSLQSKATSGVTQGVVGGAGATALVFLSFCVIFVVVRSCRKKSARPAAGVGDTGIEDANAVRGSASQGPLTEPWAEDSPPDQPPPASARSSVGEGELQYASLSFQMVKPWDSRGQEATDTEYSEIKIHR

Trypanosoma cruzi = test: Trypanosoma cruzi phosphomannomutase and mannose-1-phosphate guanylyltransferase assay; format: functional; conditions: 10 µM
[5] = target: T2, Arginase-2, mitochondrial (Homo sapiens) (UniProt P78540); test: in vitro enzyme assay to detect the production of urea directly proportional to the activity of Arginase II; format: functional; conditions: 33.3 µM; also: in the data most compounds retested in dose-response had high values
T2 sequence (whole entry): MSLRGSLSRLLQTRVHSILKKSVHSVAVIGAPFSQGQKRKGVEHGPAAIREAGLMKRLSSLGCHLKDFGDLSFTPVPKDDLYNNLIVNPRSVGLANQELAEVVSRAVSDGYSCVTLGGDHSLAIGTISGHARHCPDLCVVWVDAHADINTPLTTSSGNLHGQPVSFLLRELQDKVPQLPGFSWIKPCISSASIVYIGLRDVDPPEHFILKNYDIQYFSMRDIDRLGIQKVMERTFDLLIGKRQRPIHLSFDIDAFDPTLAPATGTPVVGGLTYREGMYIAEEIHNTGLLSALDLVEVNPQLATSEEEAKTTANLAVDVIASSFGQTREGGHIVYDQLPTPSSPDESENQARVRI

[6] = target: T3, Proteasome subunit beta (Trypanosoma cruzi) (UniProt O96673); test: Trypanosoma cruzi proteasome chymotrypsin-like activity (TcProtChymo) assay.; also: in the data most compounds retested in dose-response had high values; format: functional; conditions: 9.37 µM
T3 sequence (whole entry): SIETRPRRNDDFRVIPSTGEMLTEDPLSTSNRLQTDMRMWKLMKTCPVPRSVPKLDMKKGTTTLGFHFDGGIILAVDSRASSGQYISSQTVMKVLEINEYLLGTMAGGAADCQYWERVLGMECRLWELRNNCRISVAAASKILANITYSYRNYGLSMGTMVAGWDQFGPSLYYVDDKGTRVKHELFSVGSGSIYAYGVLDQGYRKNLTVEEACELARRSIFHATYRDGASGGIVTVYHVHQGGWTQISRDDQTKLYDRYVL

Homo sapiens = organism: Homo sapiens; test: To identify inhibition of the IFN signalling (Jak-Stat) pathway via expression of an eGFP reporter gene under the control of an IFN-stimulated response element (ISRE) containing MxA promoter.; format: functional; conditions: 30 µM
[7] = target: T4, Tyrosyl-tRNA synthetase, putative (Trypanosoma cruzi (strain CL Brener)) (UniProt Q4DSP6); test: Trypanosoma cruzi tyrosyl tRNA synthetase (TcYRS) _High Tyrosine SOP; format: functional; conditions: 30 µM; also: in the data most compounds retested in dose-response had high values
T4 sequence (whole entry): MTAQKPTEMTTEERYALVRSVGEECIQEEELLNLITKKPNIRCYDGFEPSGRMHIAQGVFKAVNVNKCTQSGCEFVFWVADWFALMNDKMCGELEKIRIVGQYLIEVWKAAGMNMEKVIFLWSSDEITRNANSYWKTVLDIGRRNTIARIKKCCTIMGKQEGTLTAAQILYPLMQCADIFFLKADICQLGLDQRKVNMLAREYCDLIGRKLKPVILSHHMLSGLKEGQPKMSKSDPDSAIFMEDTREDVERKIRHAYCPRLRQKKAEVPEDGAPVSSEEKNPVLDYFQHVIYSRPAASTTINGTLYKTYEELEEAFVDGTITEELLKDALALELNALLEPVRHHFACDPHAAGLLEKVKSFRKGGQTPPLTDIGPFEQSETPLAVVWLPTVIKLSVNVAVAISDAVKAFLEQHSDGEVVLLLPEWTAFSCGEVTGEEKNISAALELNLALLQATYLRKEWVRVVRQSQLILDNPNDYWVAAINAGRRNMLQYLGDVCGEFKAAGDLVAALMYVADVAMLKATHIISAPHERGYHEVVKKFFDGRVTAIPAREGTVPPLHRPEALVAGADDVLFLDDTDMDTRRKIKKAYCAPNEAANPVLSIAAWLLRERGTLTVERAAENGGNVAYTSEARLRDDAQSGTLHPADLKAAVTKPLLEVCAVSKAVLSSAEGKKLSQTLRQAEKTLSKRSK

[8] = target: T4, Tyrosyl-tRNA synthetase, putative (Trypanosoma cruzi (strain CL Brener)); test: Trypanosoma cruzi tyrosyl tRNA synthetase (TcYRS) SOP; format: functional; conditions: 30 µM
[9] = target: Chromo domain-containing protein 1 (Saccharomyces cerevisiae (strain ATCC 204508 / S288c) (Baker's yeast)) (UniProt P32657); test: ScCHD-1 Enzyme Inhibition Assay; format: functional; conditions: 30 µM; also: in the data most compounds retested in dose-response had high values
Sequence of Chromo domain-containing protein 1 (Saccharomyces cerevisiae (strain ATCC 204508 / S288c) (Baker's yeast)) (P32657 whole entry, the tested form may be a part): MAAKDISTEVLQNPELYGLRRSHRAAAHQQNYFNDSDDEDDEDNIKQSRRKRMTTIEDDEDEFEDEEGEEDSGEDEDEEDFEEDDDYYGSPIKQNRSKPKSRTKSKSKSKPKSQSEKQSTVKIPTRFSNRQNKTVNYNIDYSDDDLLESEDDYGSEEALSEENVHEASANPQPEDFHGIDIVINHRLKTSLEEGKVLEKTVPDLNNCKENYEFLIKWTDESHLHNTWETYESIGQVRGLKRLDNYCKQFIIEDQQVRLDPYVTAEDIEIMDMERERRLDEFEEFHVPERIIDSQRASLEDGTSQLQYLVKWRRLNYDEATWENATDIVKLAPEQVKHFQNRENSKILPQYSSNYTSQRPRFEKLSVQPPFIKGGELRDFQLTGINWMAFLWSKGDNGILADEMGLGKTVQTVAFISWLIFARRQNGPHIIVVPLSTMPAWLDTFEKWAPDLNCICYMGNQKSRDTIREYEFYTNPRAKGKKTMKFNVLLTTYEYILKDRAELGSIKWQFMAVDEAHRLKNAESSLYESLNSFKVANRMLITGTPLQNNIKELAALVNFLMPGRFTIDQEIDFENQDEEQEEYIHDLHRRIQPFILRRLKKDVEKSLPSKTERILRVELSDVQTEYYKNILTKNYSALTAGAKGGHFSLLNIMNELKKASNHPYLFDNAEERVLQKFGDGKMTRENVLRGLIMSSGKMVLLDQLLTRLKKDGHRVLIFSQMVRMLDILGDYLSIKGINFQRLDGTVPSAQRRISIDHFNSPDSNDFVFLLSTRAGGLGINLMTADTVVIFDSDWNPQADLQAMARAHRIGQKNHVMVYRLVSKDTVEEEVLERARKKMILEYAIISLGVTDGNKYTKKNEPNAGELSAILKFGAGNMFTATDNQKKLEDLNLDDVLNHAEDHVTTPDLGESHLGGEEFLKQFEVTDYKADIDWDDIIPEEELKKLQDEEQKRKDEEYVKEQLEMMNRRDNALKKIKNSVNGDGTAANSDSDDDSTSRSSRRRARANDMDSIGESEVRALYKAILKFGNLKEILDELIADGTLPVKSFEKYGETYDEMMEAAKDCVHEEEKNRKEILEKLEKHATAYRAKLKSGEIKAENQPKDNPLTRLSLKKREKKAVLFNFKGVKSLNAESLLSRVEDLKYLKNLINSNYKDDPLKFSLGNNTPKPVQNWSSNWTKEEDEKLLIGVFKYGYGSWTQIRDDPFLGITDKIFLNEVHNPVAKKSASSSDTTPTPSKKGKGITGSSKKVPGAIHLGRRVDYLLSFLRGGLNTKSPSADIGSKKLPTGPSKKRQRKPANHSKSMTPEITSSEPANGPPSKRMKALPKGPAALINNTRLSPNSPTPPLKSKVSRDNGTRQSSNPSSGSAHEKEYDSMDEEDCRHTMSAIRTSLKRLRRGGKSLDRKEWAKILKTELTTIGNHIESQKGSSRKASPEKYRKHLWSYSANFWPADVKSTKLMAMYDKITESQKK

Sequence of Protein translocase subunit SecA (Escherichia coli (strain K12)) (P10408 whole entry): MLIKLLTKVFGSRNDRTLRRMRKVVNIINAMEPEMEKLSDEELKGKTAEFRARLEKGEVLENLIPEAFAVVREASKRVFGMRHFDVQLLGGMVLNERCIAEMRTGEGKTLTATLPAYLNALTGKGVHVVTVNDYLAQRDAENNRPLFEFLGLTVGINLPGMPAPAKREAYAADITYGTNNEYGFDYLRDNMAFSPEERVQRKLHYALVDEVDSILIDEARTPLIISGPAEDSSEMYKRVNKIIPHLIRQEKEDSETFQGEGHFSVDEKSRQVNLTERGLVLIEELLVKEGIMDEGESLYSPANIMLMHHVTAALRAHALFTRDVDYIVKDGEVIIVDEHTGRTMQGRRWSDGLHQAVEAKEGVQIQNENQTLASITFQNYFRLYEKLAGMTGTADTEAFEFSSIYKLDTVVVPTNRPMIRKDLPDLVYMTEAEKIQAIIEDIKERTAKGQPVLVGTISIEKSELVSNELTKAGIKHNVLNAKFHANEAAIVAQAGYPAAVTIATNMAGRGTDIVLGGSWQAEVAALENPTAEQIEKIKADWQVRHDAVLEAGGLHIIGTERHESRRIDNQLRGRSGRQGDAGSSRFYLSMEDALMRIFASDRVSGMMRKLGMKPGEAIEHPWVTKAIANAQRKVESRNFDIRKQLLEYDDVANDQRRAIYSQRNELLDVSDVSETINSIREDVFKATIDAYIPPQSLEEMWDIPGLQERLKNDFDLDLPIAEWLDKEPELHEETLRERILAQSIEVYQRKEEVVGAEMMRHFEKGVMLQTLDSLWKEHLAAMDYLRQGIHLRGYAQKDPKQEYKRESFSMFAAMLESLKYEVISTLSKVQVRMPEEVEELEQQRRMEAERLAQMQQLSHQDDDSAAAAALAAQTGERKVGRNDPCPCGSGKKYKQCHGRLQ

| Compound | Percent Effect [1] | Percent Effect [2] | Percent Effect [3] | Percent Effect [4] | Percent Effect (Trypanosoma cruzi) | Percent Effect [5] | Percent Effect [6] | Percent Effect (Homo sapiens) | Percent Effect [7] | Percent Effect [8] | Percent Effect [9] |
| --- | --- | --- | --- | --- | --- | --- | --- | --- | --- | --- | --- |
| CN1CC(=O)N(c2cccnc2)CC12CCN(C(=O)c1cccnc1)C2 (stereo unspecified) | 1.61% | 10.7% | 11% | -7.78% | -3.09% | -53.9% | 14.5% | 2.71% | 6.25% | 10% | -5.77% |
| NC(=O)C1CN(C(=O)Nc2ccccc2SC(F)(F)F)CCO1 (stereo unspecified) | -2.59% | 10.8% | -2.48% | 12.1% | 7.15% | -1.29% | 4.31% | 9.57% | 5.94% | 18.3% | -7.87% |
| CC(O)CN1CCN(Cc2nnc(C3CC3)o2)CC1 (stereo unspecified) | -2.68% | 22.8% | -5.24% | -11.8% | 6.7% | 4.56% | 15% | -18.4% | 6.4% | 21.5% | -4.52% |
| Cn1ncc2c(NCCC34CCCN3CCC4)nc(C3CCCC3)nc21 | -5.81% | 5.48% | 0.214% | 3.33% | 0.979% | 4.09% | 5.68% | -18.5% | 6.45% | 12.5% | -5.71% |
| Cc1nn(C)c(N2CCOCC2)c1CNC1CCc2ccccc2C1 (stereo unspecified) | -2.57% | 15.2% | -15% | 9.25% | 3.12% | -2.28% | -2.87% | 8.26% | 9.36% | 16.5% | -4.44% |
| Cc1nc(NC2CCCC2)cc(C2CCN2C(=O)c2cccnc2)n1 (stereo unspecified) | -4.83% | 23% | 7.33% | 1.33% | 4.54% | -3.48% | 10.8% | 12.2% | 6.45% | 14.3% | -16% |
| O=C(CCc1nc2cccnc2[nH]1)NCc1ccc2c(c1)OCO2 | -3.15% | 12% | 2.23% | 0.158% | 0% | -10.4% | 14.1% | -11.6% | 9.52% | 17.9% | -10% |
| N#Cc1ccc(N2CCCN(C(=O)CC3CCCO3)CC2)cc1 (stereo unspecified) | -4.45% | 5.41% | 7.34% | 18.8% | 5.19% | -5.61% | -2.34% | 10.8% | 0.493% | 16.1% | -12.8% |
| O=C(NC[C@]12COC[C@H]1CN(C1CCOCC1)C2)c1ccco1 | -5.25% | 10.7% | 4.78% | -6.09% | -2.17% | 8.16% | 12.8% | 5.24% | 9.57% | 8.97% | 0.371% |
| C1CC1c1nsc(N2CCN(C3CC3)CC2)n1 | -5.35% | 13.7% | 2.89% | 8.66% | 5.49% | 13.2% | 13.3% | 12.3% | 6.45% | 15% | -6.12% |
| COCC(=O)NCc1cc(=O)n2c(n1)CN(CC1CCOC1)CCC2 (stereo unspecified) | 0.158% | 13.5% | 2.63% | -10.2% | 0.0978% | -2.23% | 8.12% | 8.83% | -1.08% | 12.8% | -2.53% |
| CS(=O)(=O)NCCC(=O)NC1CCc2nccn2C1 (stereo unspecified) | 2.27% | 2.67% | -6.45% | 1.64% | -7.5% | 2.08% | 19.7% | 11.5% | 4.92% | 11.1% | -5.26% |
| CN(C)C(=O)CN1C[C@@H]2CC[C@H](C1)N(Cc1cc(F)ccc1F)C2 | -2.16% | 5.48% | 42.7% | 2.19% | -9.13% | -2.79% | 20.6% | 15.6% | 4.17% | 6.17% | -5.68% |
| CN(Cc1ccco1)[C@@H]1CN(C(=O)c2ccnnc2)[C@@H]2CCCO[C@H]12 | -2.54% | 2.74% | -7.68% | 19.2% | 7.74% | -2.4% | 13.4% | -41.3% | 3.12% | 13.6% | -1.74% |
| COCC(=O)N1CCO[C@H]2[C@H](OC)CC[C@@H]21 | -6.12% | 5.41% | 1.82% | -0.654% | -4.79% | 4.78% | 21.8% | 9.88% | 1.08% | 5.13% | 1.01% |
| O=C(c1cnco1)N1CCCC(Cc2cccc3ncccc23)C1 (stereo unspecified) | -1.91% | -4.05% | 15.2% | -0.964% | 7.51% | 0.696% | 8.42% | 17.8% | 1.07% | 9.09% | -18.8% |
| Cc1nc(CN(Cc2ccccc2)C2CCS(=O)(=O)C2)oc1C (stereo unspecified) | -2.4% | 15.8% | -3.46% | 2.71% | 5.32% | -1.08% | 10.4% | -8.35% | 7.39% | 23.5% | -6.72% |
| CCc1nccn1C1CCCN(C(=O)c2cc3nc(C)ccc3o2)C1 (stereo unspecified) | -7.55% | 8.11% | -3.48% | 4.87% | -6.7% | -4.81% | 4.87% | 32.4% | 3.45% | 3.7% | 0.188% |
| Clc1snnc1CN1CCCC(Cn2cncn2)C1 (stereo unspecified) | -1.77% | 17.7% | -3.42% | -8.68% | 1.98% | -1.52% | 18.6% | 6.4% | 10.3% | 29.1% | -10.8% |
| COc1cccc(N2CCN(Cc3ccc(NC(C)=O)cc3)CC2=O)c1 | -2.84% | 18.1% | -5.61% | 20.1% | 6.51% | 10.2% | 11.6% | 4.1% | 4.21% | 15.4% | -2.22% |
| CC(=O)N1CCN(S(=O)(=O)c2ccc(C)c(F)c2)CC1 | -4.54% | 10.5% | 2.19% | -1.23% | 5.75% | 9.47% | 13.1% | 12.6% | 2.13% | 15.6% | -3.17% |

Source: ChEMBL document CHEMBL3988442, “University of Dundee, Small-Polar-MMV Screening Library” (2021)
